This is an account of results in ChEMBL document CHEMBL3988442, “University of Dundee, Small-Polar-MMV Screening Library” (2021).

One experiment deals with T1, Proteasome subunit beta (Trypanosoma cruzi) (UniProt O96673).
T1 sequence (whole entry): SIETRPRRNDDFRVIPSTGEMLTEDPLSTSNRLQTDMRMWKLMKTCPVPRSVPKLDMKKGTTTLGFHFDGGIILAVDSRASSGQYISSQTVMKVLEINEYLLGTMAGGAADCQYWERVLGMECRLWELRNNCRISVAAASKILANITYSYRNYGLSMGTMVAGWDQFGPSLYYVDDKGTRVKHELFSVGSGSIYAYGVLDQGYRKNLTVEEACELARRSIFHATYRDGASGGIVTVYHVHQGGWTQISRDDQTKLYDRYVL
As to the kind of experiment: Trypanosoma cruzi proteasome chymotrypsin-like activity (TcProtChymo) assay. Details: scale not given: in the data most compounds retested in dose-response had high values. The class given is functional. Particulars: 9.37 µM.
For the molecule `CN(CCO)Cc1nnc(C2CCN(C(=O)c3cccnc3)CC2)n1C`, the Percent Effect came out at 6.97%.
The same measure, in the same setting: the result for `CN(C)C(=O)NC1COC2(CCN(C(=O)Nc3ccccc3)CC2)C1` (stereo not drawn) reads 8.72%; that for `Cc1cc(C)c(CNC(=O)NCC(O)COc2ccccc2)c(=O)[nH]1` (stereo not drawn), -1.1%.
Still for that read-out and setting: under `CCc1cnc2c(c1NCc1ccncc1)c(=O)n(C)c(=O)n2C` stands 13.1%; under `c1cc(C2CCCN2Cc2nnnn2C2CC2)cs1` (stereo not drawn), 21.2%; under `O=C(CC1CC1)N1CCn2cc(Cn3cncn3)nc2C1`, 10.8%.
On the same count and under the same terms, the result for `CN1CCN(Cc2cn3c(n2)CN(C(=O)N2CCOCC2)CC3)CC1` reads 0.499%.
For the molecule `CC(C)c1nc(C(=O)N2CCCC(n3cncn3)C2)c[nH]1` (stereo not drawn), the Percent Effect was determined as 12.9%.
Take `CC(C)Cc1cc(C(=O)NCc2nnc[nH]2)[nH]n1`: the Percent Effect was 13.1%.
Still for that read-out and setting: under `Cn1c(C(F)(F)F)nn(CCNC(=O)CSCc2ccccc2)c1=O` stands 4.79%; under `O=C(NCCn1ccc(-c2ccncc2)n1)c1ccncc1`, 9.58%.
Turning to `CCn1cc(N)c(C(=O)NCc2cnn(C)c2)n1`, the Percent Effect stood at 9.48%.
Same read-out and setting: under `COc1c(CNCc2ccnc(N3CCCC3)c2)c(C)nn1C` stands -4.12%; under `COCCn1cc(C(=O)N2CCCC2c2cc(C)no2)ccc1=O` (stereo not drawn), 9.48%.
The same measure, in the same setting: under `CC(C)C(=O)NCCCn1ncc2c(Cl)cccc21` stands 4.33%; under `Cc1c[nH]c(CN(C)C(=O)c2cccc(CCC(C)(C)O)c2)n1`, 18%.
On the same count and under the same terms, under `CC(O)CC(C)(C)CNC(=O)NCc1cccc(-n2ccnc2)c1` (stereo not drawn) stands -2.83%.
In the case of `CN(C)C(C)(C)CNC(=O)C(C)(C)c1ccccc1F`, the Percent Effect was 13.2%.
On the same count and under the same terms, the result for `Cc1cnn(CC2CCCN2C(=O)c2cc3ccccc3[nH]2)c1` (stereo not drawn) reads 7.2%; that for `Cc1ccc(C(=O)N2CCN(S(C)(=O)=O)CC2)cc1N1CCNC1=O`, 15.5%; that for `CC(=O)c1ccccc1C(=O)NCC1(CO)CC1`, 3.79%.
Same read-out and setting: the result for `Cn1nc(CNC(=O)C2COc3ccccc3O2)cc1C1CC1` (stereo not drawn) reads 8.36%; that for `CN(CCCc1cnn(C)c1)C(=O)C1CCOC1` (stereo not drawn), 13.1%; that for `CC(NC(=O)NCC1(c2ccccc2)CCC1)c1nncn1C` (stereo not drawn), 5.67%.
The same measure, in the same setting: the result for `CN(C)Cc1cc(=O)n2c(n1)CN(C(=O)Cc1ccsc1)CCC2` reads 6.49%; that for `COCCCNC(=O)CN(C)C(=O)c1cc(C)sc1C`, 4.67%; that for `Cn1c(CN2CCCC2)nnc1C1CCCN(C(=O)C2CCOCC2)C1` (stereo not drawn), 8.1%.
`COc1ccc(NC(C)=O)c(N2CCN(C(C)=O)CC2)n1`: the Percent Effect stood at 7.35%.
Take `CC(=O)NCCc1cc(N2CCN(C(C)=O)CC2)nc(C2CC2)n1`: the Percent Effect was determined as 9.36%.
Still for that read-out and setting: under `NC(=O)CC1CCN(C(=O)CCOc2ccc(Cl)cc2)CC1` stands 8.19%; under `CCn1ccnc1CN1CCCC(CO)(Cc2cccc(Cl)c2)C1` (stereo not drawn), 3.18%; under `COc1cccc(C(=O)NS(=O)(=O)c2cccc(C#N)c2)c1OC`, -0.539%.
Consider `Cc1csc(N2CCN(CCc3ccccn3)CC2C)n1` (stereo not drawn), for which the Percent Effect is 4.79%.
On the same count and under the same terms, the result for `Cn1nnc2c1CCN(Cc1ccccc1)C2COCC1CC1` (stereo not drawn) reads 5.9%.
For the molecule `c1ccc(-c2noc3c2CN(CC2CC2)CC3)cc1`, the Percent Effect was 6.92%.
As for `CC(C)(C)c1n[nH]c(C2CN(C(=O)c3csnn3)CCO2)n1` (stereo not drawn), the Percent Effect amounted to 2.4%.
Same read-out and setting: under `O=C(NC[C@H]1OC[C@@H]2CCN(Cc3ccco3)C[C@@H]21)c1ccsc1` stands 11.2%; under `CS(=O)(=O)NC[C@]12COC[C@H]1CN(C(=O)c1ccoc1)C2`, 10.6%; under `Cc1nn(C)c(N(C)C)c1CNCc1ccccc1CN(C)C`, 15.9%.

The species entered for another experiment is Homo sapiens. As to the kind of experiment: To identify inhibition of the IFN signalling (Jak-Stat) pathway via expression of an eGFP reporter gene under the control of an IFN-stimulated response element (ISRE) containing MxA promoter. The class given is functional. Details: scale not given: direction of the effect not stated beside the values. Particulars: 30 µM. For orientation: A reporter such as luciferase makes a cellular process visible.
For the molecule `CN(CCO)Cc1nnc(C2CCN(C(=O)c3cccnc3)CC2)n1C`, the Percent Effect is 4.06%.
With `CN(C)C(=O)NC1COC2(CCN(C(=O)Nc3ccccc3)CC2)C1` (stereo not drawn), the Percent Effect turned out to be 3.6%.
Same read-out and setting: the result for `Cc1cc(C)c(CNC(=O)NCC(O)COc2ccccc2)c(=O)[nH]1` (stereo not drawn) reads 12%.
Same read-out and setting: the result for `CCc1cnc2c(c1NCc1ccncc1)c(=O)n(C)c(=O)n2C` reads 14.7%.
Consider `c1cc(C2CCCN2Cc2nnnn2C2CC2)cs1` (stereo not drawn), for which the Percent Effect came out at 0.525%.
Same read-out and setting: under `O=C(CC1CC1)N1CCn2cc(Cn3cncn3)nc2C1` stands 2.39%; under `CN1CCN(Cc2cn3c(n2)CN(C(=O)N2CCOCC2)CC3)CC1`, -12.5%; under `CC(C)c1nc(C(=O)N2CCCC(n3cncn3)C2)c[nH]1` (stereo not drawn), 20.5%.
The same measure, in the same setting: the result for `CC(C)Cc1cc(C(=O)NCc2nnc[nH]2)[nH]n1` reads -0.467%.
Still for that read-out and setting: the result for `Cn1c(C(F)(F)F)nn(CCNC(=O)CSCc2ccccc2)c1=O` reads 14.2%; that for `O=C(NCCn1ccc(-c2ccncc2)n1)c1ccncc1`, 2.43%.
Turning to `CCn1cc(N)c(C(=O)NCc2cnn(C)c2)n1`, the Percent Effect was -5.92%.
As to `COc1c(CNCc2ccnc(N3CCCC3)c2)c(C)nn1C`, the Percent Effect stood at 7.98%.
In the case of `COCCn1cc(C(=O)N2CCCC2c2cc(C)no2)ccc1=O` (stereo not drawn), the Percent Effect is 1.94%.
Same read-out and setting: the result for `CC(C)C(=O)NCCCn1ncc2c(Cl)cccc21` reads -1.52%; that for `Cc1c[nH]c(CN(C)C(=O)c2cccc(CCC(C)(C)O)c2)n1`, -2.28%.
On the same count and under the same terms, the result for `CC(O)CC(C)(C)CNC(=O)NCc1cccc(-n2ccnc2)c1` (stereo not drawn) reads 18.3%; that for `CN(C)C(C)(C)CNC(=O)C(C)(C)c1ccccc1F`, 17.2%; that for `Cc1cnn(CC2CCCN2C(=O)c2cc3ccccc3[nH]2)c1` (stereo not drawn), 1.95%.
Still for that read-out and setting: the result for `Cc1ccc(C(=O)N2CCN(S(C)(=O)=O)CC2)cc1N1CCNC1=O` reads 16.6%; that for `CC(=O)c1ccccc1C(=O)NCC1(CO)CC1`, 21.2%; that for `Cn1nc(CNC(=O)C2COc3ccccc3O2)cc1C1CC1` (stereo not drawn), 1.88%.
As to `CN(CCCc1cnn(C)c1)C(=O)C1CCOC1` (stereo not drawn), the Percent Effect was 10.7%.
The same measure, in the same setting: the result for `CC(NC(=O)NCC1(c2ccccc2)CCC1)c1nncn1C` (stereo not drawn) reads -2.94%; that for `CN(C)Cc1cc(=O)n2c(n1)CN(C(=O)Cc1ccsc1)CCC2`, -22.4%.
On the same count and under the same terms, the result for `COCCCNC(=O)CN(C)C(=O)c1cc(C)sc1C` reads 14.8%; that for `Cn1c(CN2CCCC2)nnc1C1CCCN(C(=O)C2CCOCC2)C1` (stereo not drawn), 6.46%.
On the same count and under the same terms, under `COc1ccc(NC(C)=O)c(N2CCN(C(C)=O)CC2)n1` stands -1.36%.
For `CC(=O)NCCc1cc(N2CCN(C(C)=O)CC2)nc(C2CC2)n1`, the Percent Effect stood at 7.59%.
On the same count and under the same terms, the result for `NC(=O)CC1CCN(C(=O)CCOc2ccc(Cl)cc2)CC1` reads 1.27%; that for `CCn1ccnc1CN1CCCC(CO)(Cc2cccc(Cl)c2)C1` (stereo not drawn), -2.28%.
`COc1cccc(C(=O)NS(=O)(=O)c2cccc(C#N)c2)c1OC`: the Percent Effect was determined as 0.367%.
On the same count and under the same terms, under `Cc1csc(N2CCN(CCc3ccccn3)CC2C)n1` (stereo not drawn) stands 17.9%; under `Cn1nnc2c1CCN(Cc1ccccc1)C2COCC1CC1` (stereo not drawn), 8.15%.
Regarding `c1ccc(-c2noc3c2CN(CC2CC2)CC3)cc1`, the Percent Effect stood at 11.2%.
As for `CC(C)(C)c1n[nH]c(C2CN(C(=O)c3csnn3)CCO2)n1` (stereo not drawn), the Percent Effect was found to be 6.98%.
On the same count and under the same terms, under `O=C(NC[C@H]1OC[C@@H]2CCN(Cc3ccco3)C[C@@H]21)c1ccsc1` stands -6.7%.
`CS(=O)(=O)NC[C@]12COC[C@H]1CN(C(=O)c1ccoc1)C2`: the Percent Effect is 21.3%.
On the same count and under the same terms, under `Cc1nn(C)c(N(C)C)c1CNCc1ccccc1CN(C)C` stands -0.0229%.
